The results in this text go back to the OligoGym collection.
Also: reference of the scale not given here.

In the first test the target is KIAA1217. The test can be described thus: pooled miR-30 sensor sort-seq; sequence = guide strand. Particulars: shRNA.
Turning to TTCTCGATAGACACTGCCCTGT, the sensor-assay potency score (higher = more potent) is -0.436.

Take TTGAACTTCCATTCTGTGCCTT: the sensor-assay potency score (higher = more potent) amounted to 0.894.

With TTCTTCAATGAACAAGCTCTGC, the sensor-assay potency score (higher = more potent) is -0.544.

The target in the next test is KIAA1279. Described as above. Particulars: shRNA.
With TTGAGCTAGGTAATATAGGTTA, the sensor-assay potency score (higher = more potent) was -0.261.

Regarding TTCAATATTGCACATTTCCTTT, the sensor-assay potency score (higher = more potent) is -0.873.

Turning to TAGCTTATTGATGTAAAACTGT, the sensor-assay potency score (higher = more potent) was -0.47.

Take TAGCTCAACTTCTATTTCCTGG: the sensor-assay potency score (higher = more potent) is 0.213.

TAAAGCTCTAAGTTCAGACTGT registered a sensor-assay potency score (higher = more potent) of 0.562.

TATACTGATTATATAGTGCTTC yielded a sensor-assay potency score (higher = more potent) of 0.382.

In the case of TTCTTTGATGATAAAGCTCTGG, the sensor-assay potency score (higher = more potent) is -0.681.

Consider TAGTACTTCAGTGCTGACTTAT, for which the sensor-assay potency score (higher = more potent) is -0.671.

For TTTTTGATCTCTCTTGTTCAGT, the sensor-assay potency score (higher = more potent) is -0.606.

TTAATAGGAAACAAGCATCTAA returned a sensor-assay potency score (higher = more potent) of 0.679.

Turning to TAGGTTATGAGTATAAACCTTT, the sensor-assay potency score (higher = more potent) is -0.128.

A further test addresses KIAA2018. The description is as above. The conditions noted are these: shRNA.
With TTTCTGCATCTGAACTTCCTGT, the sensor-assay potency score (higher = more potent) is -0.663.

As for TTGTTGTAGATGACAAACCAGG, the sensor-assay potency score (higher = more potent) was -1.34.

Sequence TCTGCTTCCAACATCCTGCTGT returned a sensor-assay potency score (higher = more potent) of 0.86.

TTGAGCTGGAACATGCTGCTGC registered a sensor-assay potency score (higher = more potent) of 0.733.

For TATCTGATGAATCTTGCTCAAC, the sensor-assay potency score (higher = more potent) was -1.15.

As for TAGATTTCGATACAGACTCAGG, the sensor-assay potency score (higher = more potent) was -1.04.

TTTGTGTTGAGTTAGACGCTGA came in with a sensor-assay potency score (higher = more potent) of 0.486.

Consider TTTCTGTACAGAAACATTGGGG, for which the sensor-assay potency score (higher = more potent) is -0.202.

In turn, TAAACTTCCACTGTTTACCTTC came in with a sensor-assay potency score (higher = more potent) of 0.292.

As for TTGCTGGTCACATCTTCTCTTG, the sensor-assay potency score (higher = more potent) was -1.17.

TAGATTATAAGTACTAGCTAGT gave a sensor-assay potency score (higher = more potent) of 0.0786.

For TTGACTAATTCGAAAAGCCTGG, the sensor-assay potency score (higher = more potent) was -0.327.

The next test deals with KIF21A. The test is described as above. The conditions noted are these: shRNA.
In the case of TTTTATATAACTATGAATCATA, the sensor-assay potency score (higher = more potent) was -0.753.

TTGATTTGCTGACTAGCTCTGT had a sensor-assay potency score (higher = more potent) of 0.32.

Turning to TATACATTGAATGTAGATCTGC, the sensor-assay potency score (higher = more potent) is -0.0184.

In the case of TTTCATTTCCATCACATCCTGC, the sensor-assay potency score (higher = more potent) is 0.0152.

Turning to TTGCAGAACAAGCATCTCCAAG, the sensor-assay potency score (higher = more potent) is -1.19.

In the case of TTGAATGTAGATCTGCTCTTGC, the sensor-assay potency score (higher = more potent) was found to be 0.95.

TTCAACTGAGCAATCTCTCTGT: the sensor-assay potency score (higher = more potent) is 0.68.

Consider TTCTAGTTCATCAATCAGCTTT, for which the sensor-assay potency score (higher = more potent) is -0.0186.

TTGCTGACTAGCTCTGTCCTGA had a sensor-assay potency score (higher = more potent) of 0.278.

With TTGTTTGAGTCGACCTTCCAGT, the sensor-assay potency score (higher = more potent) was -0.666.

Regarding TTGAGCTGCTTGAAGTCTCTGC, the sensor-assay potency score (higher = more potent) was found to be 0.624.

Take TAGTAGTCTTGTTAGCTTGGAA: the sensor-assay potency score (higher = more potent) is -0.0525.
